Shown are actives, neighbours in structure and some others; about 21% of the full set was active somewhere.
Gal4-VP16 FLuc – Gal4-VP16 reporter inhibition counter-screen | Drosophila S2 Gal4-VP16 UAS-luciferase, luminescence, 20 h | Potency, µM (doses to about 53.6 µM), usual class: inhibitors | actives 3.5% (n = 310,000) | AID 2546;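 further: Gal4-VP16 expression switched on by copper sulfate through the metallothionein promoter; nearly all actives have a fitted effect of over 50% in size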
IL1B secr inh – inhibitors of inflammasome signaling (IL-1 beta secretion); activity change, % at 57.5 µM; actives 4.7% (n = 360,000); THP-1 LPS/ATP IL-1B secretion, AlphaLISA, 16 h; stronger effect = lower value; in the data active means activity change below about -50%; inconclusive means mostly about -30% to -49%
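THP-1 cells pretreated 1 hr with compounds (up to 57.5 uM final), then stimulated with LPS (250 ng/mL final) plus ATP (1.25 mM final); secreted IL-1B measured by AlphaLISA after 16 hr, decreased signal indicating inhibition.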
DT40 TDP1 CPT – DT40-hTDP1 cell growth loss with CPT. chicken DT40 Tdp1-/-;hTDP1 cells + 20 nM CPT, ATP luminescence, 48 h. Potency, µM (titrated, usually from 46.2 µM), usual class: inhibitors. actives 12% (n = 420,000). AID 686979; further: nearly all actives have a fitted effect of over 55% in size
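Chicken DT40 Tdp1-/- cells complemented with human TDP1, 400 cells/well, exposed to compounds plus 20 nM camptothecin for at least 48 h at 37 C; viability read as ATP content by CellTiter-Glo luminescence.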
DT40 TDP1 no CPT – qHTS for Inhibitors of human tyrosyl-DNA phosphodiesterase 1 (TDP1): qHTS in cells in absence of CPT | actives 15% (n = 420,000) | Potency, µM (titrated, usually from 46.2 µM), usual class: inhibitors | DT40 Tdp1-/- hTDP1 cells, no CPT, ATP luminescence, 48 h; further: nearly all actives have a fitted effect of over 55% in size
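Readout: luminescence from CellTiter-Glo after 30 min in the dark at RT. Cells: DT40 Tdp1-/- with stable hTDP1, 400/well. Exposure: compounds alone, ≥48 hr, 37 °C.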
ELG1 repair inh – ELG1-dependent DNA repair inhibition | HEK293T ELG1-luciferase reporter, luminescence, 16 h; DNA damage induced by 5-fluorouridine | Potency, µM (top dose mostly 46.1 µM), actives largely listed as inhibitors | actives 2.3% (n = 330,000); further: nearly all actives have a fitted effect of over 55% in size
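Overnight (16 hr) co-exposure of 2,000 cells/well to 5-fluorouridine and compound at 37 °C preceded detection. Luciferase was quantified via ONE-Glo luminescence; loss of signal denotes inhibition.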
RORg inh – inhibitors of mouse ROR gamma transcriptional activity. P51450. actives 5.4% (n = 310,000). Potency, µM (titrated, usually from 53.6 µM), most hits filed as inhibitors. Drosophila S2 Gal4-RORgamma UAS-luciferase reporter, 20 h. AID 2551; further: nearly all actives have a fitted effect of over 60% in size
Target sequence (P51450 whole entry, looked up, the tested form may be a part): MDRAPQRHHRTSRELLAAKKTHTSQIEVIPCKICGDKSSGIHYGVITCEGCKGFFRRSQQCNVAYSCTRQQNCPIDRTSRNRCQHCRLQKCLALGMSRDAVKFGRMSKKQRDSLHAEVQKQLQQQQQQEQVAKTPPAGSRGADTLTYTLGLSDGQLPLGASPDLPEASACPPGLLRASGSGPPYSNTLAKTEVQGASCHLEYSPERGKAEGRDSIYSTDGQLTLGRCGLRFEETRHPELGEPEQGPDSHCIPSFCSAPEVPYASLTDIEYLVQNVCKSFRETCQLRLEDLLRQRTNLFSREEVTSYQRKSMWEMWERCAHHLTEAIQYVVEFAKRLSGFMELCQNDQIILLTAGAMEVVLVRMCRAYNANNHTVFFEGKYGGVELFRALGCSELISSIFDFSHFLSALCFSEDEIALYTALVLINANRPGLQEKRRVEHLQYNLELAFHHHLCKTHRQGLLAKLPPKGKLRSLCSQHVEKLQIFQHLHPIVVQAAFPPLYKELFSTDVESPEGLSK
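Drosophila Schneider cells stably carrying a metallothionein-driven Gal4 DBD–ROR gamma fusion and a UAS-Photinus luciferase reporter were exposed to compound for 1 hr, then induced with copper sulfate (700 uM final) for 20 hr at ambient temperature before luminescence reading.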
Hits are given with their value; – = inactive; ? = inconclusive; · = not tested or not shown; ! = repeats disagree; [ ] = another dose, or the depositor's remark. Unless noted, the call rests on the fitted dose curve; in most records, active means well fitted curve in the direction sought with a large enough effect; inconclusive means small, poorly fitted or top-dose-only effect, or another doubt; inactive means no such curve, though single readings can be large; an effect the other way counts as inactive or inconclusive.

SMILES	Gal4-VP16 FLuc	IL1B secr inh	DT40 TDP1 CPT	DT40 TDP1 no CPT	ELG1 repair inh	RORg inh
Cc1ccc2nc(-c3ccccn3)cc(C(=O)NCCc3ccc(F)cc3)c2c1	–	–	?	20.6µM	–	10µM
Cc1ccc(NC(=O)COc2ccc(/C=C3/SC(=Nc4ccccc4)N(Cc4cccnc4)C3=O)cc2)cc1	–	–	5.2µM	6.5µM	–	–
O=C1c2ccccc2C(=O)N1CCCCN(C(=O)c1cc([N+](=O)[O-])ccc1Cl)c1ccc(Cl)cc1	–	–	?	?	21µM	–
COc1ccc(NC(=O)CSc2nccn2-c2cccc(OC)c2)cc1	–	–	–	–	–	–
CNc1ncnc2c1ncn2[C@H]1CN(C2CCCC2)C[C@@H](CO)O1	·	–	1.64µM	–	·	·
C=CCn1c(SC(C)C#N)nc2ccccc2c1=O (stereo not given)	·	·	–	?	·	·
CC(C)Oc1cccc(C(=O)Nc2ccc3oc(-c4cccc(Cl)c4)nc3c2)c1	·	·	?	16µM	·	·
CC(C)(C)c1ccccc1OCC(O)CN1CCN(c2ccccn2)CC1 (stereo not given)	–	–	16µM	?	–	–
CCOC(=O)C1=C(C)NC(SCC(N)=O)=C(C#N)C1c1ccccc1 (stereo not given)	–	–	–	–	–	–
COc1cccc(N2C(=O)CC(NNC(=O)c3cccs3)C2=O)c1 (stereo not given)	–	–	–	–	–	–
CC[C@@H](NC(=O)[C@@H](Cc1ccccc1)NC(=O)CC[C@H]1O[C@@H](n2ccc(=O)[nH]c2=O)[C@H](O)[C@@H]1O)c1ccccc1	·	–	–	–	·	·
CC(C)(O)C#Cc1ccc(CN2CCCC(CNC(=O)c3ccco3)C2)cc1 (stereo not given)	–	–	–	–	–	–
ClCc1nnc(-c2cc3c(s2)CCCC3)o1	?	-104.8	10.3µM	16.4µM	?	6.31µM
CCc1nnc(NC(=O)CSc2ncc(-c3ccccc3)n2C)s1	?	–	–	–	?	11.2µM
Clc1ccc(C=Cc2ccccn2)c(Cl)c1	·	–	?	–	·	·
CC(C)CO/N=C1/C[C@@H](O)[C@@H](O)[C@@H]2[C@@H]3C(=O)N([C@@H](C)c4ccccc4)C(=O)[C@H]3CC[C@H]12	–[10 µM]	·	·	·	·	–[10 µM]
Cc1ccc(C)c(NC(NC(=O)c2cccnc2)C(Cl)(Cl)Cl)c1 (stereo not given)	–	–	23µM	26µM	–	–
O=C(Cc1c[nH]c2ccccc12)N/N=C/c1ccc(F)cc1	–	–	16µM	21µM	–	–
CC(C)(CO)NS(=O)(=O)c1ccc2c(c1)C(=NO)c1cc(S(=O)(=O)NC(C)(C)CO)ccc1-2	–	–	–	–	–	–
COC(=O)c1ccc(CSc2nnc(N)s2)cc1	–	–	–	–	?	–[10 µM]
Cc1ccccc1-c1nc(CS(=O)CC(=O)NCc2ccccn2)c(C)o1 (stereo not given)	–	–	–	–	–	–
Cc1cccc(N2CN(Cc3ccco3)CNC2=S)c1C	11.2µM	–	–	–	–	7.08µM
c1ccc(-c2nc(-c3nccc4ccccc34)oc2-c2ccccc2)cc1	–	–	–	?	?	?
O=C(OCc1nnc(-c2ccccc2)o1)c1cn(-c2ccccc2)nc1-c1ccccc1	–	–	?	?	?	–
Cc1cccc(OCC(O)CN2C(C)(C)CC(O)CC2(C)C)c1 (stereo not given)	–	–	–	–	·	–
SMILES	Gal4-VP16 FLuc	IL1B secr inh	DT40 TDP1 CPT	DT40 TDP1 no CPT	ELG1 repair inh	RORg inh
Cc1cccc(Oc2nc(-c3ccccn3)nc3ccccc23)c1	2.2µM	-99	1.2µM	1µM	?	0.56µM
COc1ccccc1N1CCN(C(c2ccc(N(C)C)cc2)c2nnnn2CCc2ccccc2)CC1 (stereo not given)	–	–	–	?	–	?
CCN1CCN(c2ccc(S(=O)(=O)N3CCCCC3)cc2NC(=O)/C=C/c2ccc(OC)c(OC)c2)CC1	·	–	?	?	–	·
CC1=C(C(=O)N(C)C)CC(CC(=O)NCc2cccs2)C(=O)N1CCC1=CCCCC1 (stereo not given)	·	–	–	?	·	·
Cc1ccc(-c2nc(CS(=O)CC(=O)NC(C)CCc3ccccc3)c(C)o2)cc1 (stereo not given)	?	–	–	–	–	–
Cc1cccc(C)c1NC(=O)CN1CCN(C(=O)CCC(=O)N2CCC(c3ccccc3)=N2)CC1	·	–	–	–	·	·
COc1ccc(NC(=O)c2c(C)oc3ccc(O)c(CN4CCCC(C)C4)c23)cc1 (stereo not given)	·	·	25.9µM	?	·	·
O=c1c(-c2ccc(F)cc2)nc2cnc(Nc3ccccc3)nc2n1C[C@H]1CCCO1	–	·	–	–	·	–
COc1cc(Cl)c(C)cc1NC(=O)c1sc2nc3n(c(=O)c2c1C)CCCCC3	·	·	–	–	·	·
CCN(C(=O)C(NS(=O)(=O)c1cccc2nsnc12)c1ccccc1)c1ccccc1 (stereo not given)	·	·	?	23.1µM	·	·
O=C(NCC[C@@H]1C[C@@H]2C=C[C@H]1C2)c1cc(COc2ccc(F)cc2F)on1	–	–	?	?	–	–
COc1ccc(N2CCN(C(=O)c3cc4c(C)nc5ccccc5c4o3)CC2)cc1	–	–	16.4µM	9.2µM	?	–
N=C1N(c2ccccc2)C(=S)C(=Nc2ccccc2)N1c1ccccc1	·	–	18.4µM	13µM	·	·
CCCC(=O)Nc1ccc(C(N)=O)cc1	–	–	–	–	?	–
O=C(Nc1ccncc1)Nc1ccc(Br)cc1Cl	–	-94	21µM	?	–	–
Cc1cc(C(=O)N2CCCC(C(=O)c3ccc4ccccc4c3)C2)n(C)n1 (stereo not given)	–	–	?	21µM	–	–
CCc1nc2ccc(C(=O)NCc3ccccc3OC)cn2c1N(CC)Cc1cccc(Br)c1	·	–	26µM	?	·	·
CCCn1c(=O)c2c(ncn2C)n(CCC)c1=O	·	–	?	3.7µM	?	·
Cc1cccc(S(=O)(=O)Nc2cc(Cl)ccc2N2CCOCC2)c1	·	–	–	?	–	·
Cc1ccccc1Cn1c(-c2cccs2)nc2ccccc21	·	·	?	16µM	·	·
CC(C(=O)NC1C=CS(=O)(=O)C1)N1C(=O)/C(=C/c2cccc(Cl)c2)SC1=S (stereo not given)	–	-68	16µM	–	–	?
Cc1nn(-c2ccccc2)c(C)c1/C=N/NC(=O)CSc1nnc(SCc2ccc(Cl)cc2)s1	–	–	?	14.6µM	?	?

Bioassay records from PubChem BioAssay.
